High-throughput results deposited in PubChem by National Center for Advancing Translational Sciences (NCATS).
Only some compounds are listed: those with a hit (about 8.7% of all), similar ones and a draw of the others.
VACV Venus inh: qHTS for Stage-Specific Inhibitors of Vaccinia Orthopoxvirus: Venus Reporter Primary qHTS; 0.46% of 330,000 active; Vaccinia virus Venus reporter expression, fluorescence; Potency, µM (top dose mostly 36.5 µM), inactives show at the top dose activity change, negative = inhibition, usual class: inhibitors; calls by dose curve; tested in A549 cells; further: nearly all actives have a fitted effect of over 30% in size
AMA1 RON2 block: qHTS for Inhibitors of AMA1-RON; Towards Development of Antimalarial Drug Lead: Primary Screen | Plasmodium falciparum AMA1 (3D7) - RON2 peptide interaction | AlphaScreen AMA1-biotinylated RON2 peptide binding | Potency, µM (highest dose often 58.2 µM), without a hit: at the highest dose activity change, negative = inhibition, usual class: inhibitors | 0.2% of 360,000 active | AID 720542, 2013;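 further: 0% = vehicle wells and -100% = peptide control; nearly all actives have a fitted effect of over 45% in size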
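AMA1 (3D7) with his tag at 25 nM final met compounds first, then biotinylated RON2 peptide at 25 nM; detection used donor plus acceptor beads, 10 µg/mL apiece, read by AlphaScreen after 30 min at room temperature.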
Pf growth 48h: Primary qHTS for delayed death inhibitors of the malarial parasite plastid, 48 hour incubation; P. falciparum luciferase growth in erythrocytes, 48 h; 5.9% of 310,000 active; AID 504832, 2011; Potency, µM (top dose mostly 28.7 µM), for inactives: at the top dose activity change, negative = inhibition, hits mostly inhibitors
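Read-out is firefly luciferase luminescence from an integrated reporter in P. falciparum, so falling signal marks reduced parasite growth. Infected erythrocytes were at 2% hematocrit and 0.1% parasitemia (final) in Albumax-supplemented RPMI 1640.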
VACV mCherry inh: qHTS for Stage-Specific Inhibitors of Vaccinia Orthopoxvirus: mCherry Reporter Primary qHTS | Vaccinia virus mCherry reporter infection, fluorescence | Potency, µM (top dose mostly 36.5 µM), inactives show top-dose activity change, negative = inhibition, most hits filed as inhibitors | 0.63% of 310,000 active | AID 720579, 2013; calls by dose curve; tested in A549 cells; further: nearly all actives have a fitted effect of over 35% in size
Pf growth 96h: Primary qHTS for delayed death inhibitors of the malarial parasite plastid, 96 hour incubation; P. falciparum luciferase reporter growth, 96 h; Potency, µM (top dose mostly 28.7 µM), inactives show top-dose activity change, negative = inhibition, most hits filed as inhibitors; 6.9% of 320,000 active; AID 504834, 2011
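Two parasite generations (96 h, 37 C, 5% CO2) of compound exposure in infected erythrocytes (0.05% parasitemia, 2% hematocrit). Luciferase-reporter P. falciparum; decreased luminescence indicates inhibited growth, aimed at apicoplast-acting delayed death.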
* hit, by the source's call; i = inactive; u = inconclusive; x = not tested or not shown; [ ] = dose if it differs, or a comment. Unless noted, the call rests on the fitted dose curve; in most records, active means well fitted curve in the direction sought with a large enough effect; inconclusive means small, poorly fitted or top-dose-only effect, or another doubt; inactive means no such curve, though single readings can be large; an effect the other way counts as inactive or inconclusive. Unless noted, on the % scale 0 is the no-effect control and ±100 the full control effect; potency means the concentration at half of the fitted maximal effect.

SMILES	VACV Venus inh	AMA1 RON2 block	Pf growth 48h	VACV mCherry inh	Pf growth 96h
COc1cccc(-n2c(SCC(=O)N3CCOCC3)nnc2-c2c[nH]c3ccccc23)c1	-23%	0%	x	-7%	10µM*
COc1ccc(C2N(c3cc(Cl)ccc3OC)C(=O)C3CCCN32)c(OC)c1 (centres undefined)	-12%	17%	x	-8%	0.93µM*
O=C(NCc1cccn1Cc1ccccc1)Nc1ccc(Br)cc1F	-23%	x	x	-13%	x
CCOc1ccccc1CNC(=O)c1ccc(Cn2c(=O)c3cccn3c3cccnc32)cc1	-18%	x	x	-20%	x
Cc1nccc2[nH]c(=O)c(C(=O)NC3CCCCC3C)cc12 (centres undefined)	-2%	2%	u	x	3.3µM*
COC(=O)NNC(=O)CCCOc1ccc(Cl)cc1Cl	5%	2%	1%	-13%	38%
COC(=O)c1cccc(C23CC4(C2)[C@H](CN(C)[C@@H]4c2ccccc2)C3c2ccccc2)c1 (some centres undefined)	-12%	u	12µM*	-15%	u
CC(=O)c1cccc(NC(=O)c2ccc(-n3c(C)nnc3C)cc2)c1	1%	x	x	-3%	x
O=[N+]([O-])c1ccc(/C=N/Nc2ccccn2)cc1	x	8%	63%	x	u
CN(CC(=O)O)c1ccc(C=O)cc1	-21%	x	x	-5%	x
CCOC(=O)c1c(S(=O)(=O)N2CCC(C(=O)N3CCN(c4cc(C)ccc4C)CC3)CC2)c(C)n(C)c1C	-17%	x	x	i	x
Oc1ccc(/C=N/Nc2cc(N3CCOCC3)nc(N3CCOCC3)n2)cc1	-26%	-10%	x	-19%	x
CCOc1ccccc1NC(=O)c1sc2ncn(CC(=O)N3CCOCC3)c(=O)c2c1C	0%	8%	8%	-2%	6%
O=C(NCc1ccco1)c1c(O)c2cccc3c2n(c1=O)CCC3	-14%	-3%	13%	i	13µM*
Cc1ccc(C)c(S(=O)(=O)c2cn(C)c3cc(N4CCCCC4C)c(F)cc3c2=O)c1 (centres undefined)	-12%	x	x	-25%	x
CCc1ccc(NC(=O)Cn2c(=O)n(CCc3ccccc3)c(=O)c3sc4ccccc4c32)cc1	-9%	x	x	-18%	x
OC(CN1c2ccccc2Sc2ccccc21)Cn1nnc2ccccc21 (centres undefined)	x	-16%	4.7µM*	x	u
CCc1ccc2oc(C(=O)NCc3ccccc3)cc(=O)c2c1	-10%	x	x	-2%	x
CN(C)CCNC(=S)Nc1ccccc1C(C)(C)C	-7%	5%	8%	-15%	18%[5.75 µM]
COc1ccc(OCC(=O)Nc2nonc2NC(=O)COc2ccc(OC)cc2)cc1	-8%	25%	58%	-5%	9.3µM*
COc1cccc(N(C(=O)c2ccco2)c2nc(-c3sc(NC(=O)c4ccco4)nc3C)cs2)c1	u	13%	u	u	u
Cn1cccc1Cc1nnc(SCC(=O)NC2CCCC2)n1CCc1ccccc1	x	15%	x	x	8.3µM*
Cc1ccc(-n2c(=O)c3c(c4cc(C)ccc4n3C)n(CC(=O)Nc3cc(C)cc(C)c3)c2=O)cc1	-5%	x	x	-16%	x
COc1ccc(Br)cc1CNC(=O)CCc1cn(Cc2ccc(C)cc2)c2ccccc12	-21%	x	x	-7%	x
CCOC(=O)N1CCC(NC(=O)c2cccs2)CC1	-10%	0%	3%	-13%	20%
SMILES	VACV Venus inh	AMA1 RON2 block	Pf growth 48h	VACV mCherry inh	Pf growth 96h
COc1cccc(NC(=O)Nc2c(C)n(C)n(-c3ccccc3)c2=O)c1	-5%	-2%	8%	-6%	15%
CCCC(=O)N1CCN(c2ccc(NC(=O)c3ccc([N+](=O)[O-])o3)cc2Cl)CC1	u	-5%	u	10µM*	21%
Cc1ccccc1CN1C(=O)C(O)(c2c[nH]c3ccccc23)c2cc(Cl)ccc21 (centres undefined)	-13%	x	x	-14%	x
COc1cc(/C=N/NC(=O)c2cc(C3CC3)[nH]n2)ccc1O	x	-1%	2%	x	10%
O=C(NCc1cccnc1)[C@@H]1CC=C[C@@H]2CCN(C3CCCCC3)C(=O)[C@@H]21	-11%	x	x	-23%	x
O=C(Nc1ccncc1)C1CCN(S(=O)(=O)c2ccccc2C(F)(F)F)CC1	-21%	-1%	u	-7%	3.3µM*
O=C(Nc1ccc2nc3n(c(=O)c2c1)CCCCC3)C(=O)N1CCN(c2ccccc2)CC1	-14%	11%	1.3µM*	-12%	u
CCCCNC(=O)C1CC(=O)N(CCc2ccccc2)C1 (centres undefined)	x	-5%	10%	x	-15%
CC(C)(C)c1ccc(C(=O)C[n+]2cccc(Br)c2)cc1	-16%	x	x	-15%	x
Cc1ccc(S(=O)(=O)NCCCCCC(=O)Nc2cccc(C)c2)cc1	-20%	8%[2.32 µM]	-10%	-28%	12µM*
CCOc1cc(CNCCc2ccc(S(N)(=O)=O)cc2)ccc1OCc1ccccc1	x	-7%	u	x	u
Cn1c(SCC(=O)N/N=C/c2ccc([N+](=O)[O-])s2)nnc1-c1ccc(Cl)cc1	-7%	23%	10µM*	-2%	5.2µM*
c1ccc(-c2noc(CN3CCN(c4ccccc4)CC3)n2)cc1	6%	-11%	x	4%	7.4µM*
COc1ccc(O)c(-c2cc(-c3cccc(Br)c3)n[nH]2)c1	u	0%	x	-6%[1.46 µM]	u
CCOC(=O)c1sc2c(c1C)c(=O)c(C(=O)OCC)cn2CC	x	-1%	2.3µM*	x	8%
CN(Cc1cccc2ncccc12)C(=O)c1cnn(-c2ncc3c(n2)-c2ccccc2CC3)c1C1CC1	u	x	x	-29%	x
CCn1c(SCC(=O)Nc2cc(C)on2)nc2sc(C)c(C)c2c1=O	x	x	11%	x	12µM*
CCC(NC(=O)CCl)c1ccc(C)cc1 (centres undefined)	-8%	12%	5.9µM*	-21%	1.3µM*
COc1ccc(CNC(=O)Cc2c(C)c3c(cc(C)c4c(C)coc43)oc2=O)cc1	-1%	x	x	-7%	x
COc1ccc(N2C(=O)[C@@H]3[C@H](C2=O)[C@H]2c4ccccc4C=CN2[C@@H]3C(=O)Nc2ccccc2)cc1	x	18%	x	x	9.3µM*
Clc1cccc(CN2CCc3c([nH]c4ccccc34)C2)c1Cl	-21%	-20%	1.9µM*	-15%	u
O=C(c1ccccc1Cc1ccccc1)N1CCN(S(=O)(=O)c2ccccc2F)CC1	x	-20%	12µM*	x	13µM*
